Data from PubChem BioAssay (NCATS).
Several values for one entry are separate records, joined by “and”; a condition that tells them apart may be missing. Identical values can stand only once. Activity calls are given as the source filed them. Calls come from the whole dose curve.

Assay: qHTS drug screen for cell cycle checkpoint inhibitors in PARPi-resistant BRCA-mutant ovarian cancer cell lines. (AID 1963452)
Conditions: PEO1/OlaR viability, CellTiter-Glo luminescence, 96 h; for Z-AUC: stronger effect = lower value
Summary of the method: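 PEO1, PEO4 and PEO1/OlaR ovarian cancer cells, 600 per well, exposed 96 h at 37C to a dilution series. Viability read by CellTiter-Glo luminescence, normalized to DMSO and empty wells; activity summarized as Z-AUC.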

[1] = measured here: PEO1 parental Z-AUC
Potency is the fitted concentration of half-maximal effect.

With `O=C(NOCC(O)CO)c1ccc(F)c(F)c1Nc1ccc(I)cc1F` (stereo not given) the Z-AUC was -1.69 (inactive), the Z-AUC [1] was -1.32 and the Z-AUC (measured here: PEO4 Z-AUC) was -0.907.
With `CCOCc1nc2c(N)nc3ccccc3c2n1CC(C)(C)O` the Z-AUC was -0.746 (inactive), the Z-AUC [1] was -0.509 and the Z-AUC (measured here: PEO4 Z-AUC) was -0.947.
With `Cc1ccc(-c2ccc3ncc4c(c3n2)n(C2CCN(C(=O)[C@H](C)O)CC2)c(=O)n4C)cn1` the Z-AUC was -1.81 (inactive), the Z-AUC [1] was -2.34 and the Z-AUC (measured here: PEO4 Z-AUC) was -2.23.
In the case of `CN(C)C1CCN(C(=O)c2ccc(NC(=O)Nc3ccc(-c4nc(N5CCOCC5)nc(N5CCOCC5)n4)cc3)cc2)CC1`, the Potency is reported as 309 nM (active) and 692 nM (active), the Z-AUC [1] is reported as -2.41 and -1.47 and the Z-AUC (measured here: PEO4 Z-AUC) is reported as -1.87 and -2.03.
In the case of `COc1cc2c(NC3CCN(CC4CCCCC4)CC3)nc(N3CCCN(C(C)C)CC3)nc2cc1OCCCN1CCCCC1`, the Z-AUC is reported as 0.256 (inactive), the Z-AUC [1] is reported as 0.301 and the Z-AUC (measured here: PEO4 Z-AUC) is reported as -0.248.
With `COCCOc1cnc2ccn([C@H](C)c3nnc4c(F)cc(-c5cnn(C)c5)cn34)c(=O)c2c1` the Z-AUC was 1.14 (inactive), the Z-AUC [1] was 0.929 and the Z-AUC (measured here: PEO4 Z-AUC) was 1.44.
For `CN[C@@H]1[C@H](O[C@H]2[C@H](O[C@@H]3[C@@H](O)[C@H](O)[C@@H](N=C(N)N)[C@H](O)[C@H]3N=C(N)N)O[C@@H](C)[C@]2(O)C=O)O[C@@H](CO)[C@H](O)[C@H]1O`, the Z-AUC was 1.52 (inactive), the Z-AUC [1] was 0.947 and the Z-AUC (measured here: PEO4 Z-AUC) was 1.26.
With `CCCN1CCN(c2ccc(C(=O)NC3(C(=O)NCC#N)CCCCC3)cc2)CC1` the Z-AUC was 0.959 (inactive), the Z-AUC [1] was 0.728 and the Z-AUC (measured here: PEO4 Z-AUC) was 0.558.
With `CCn1c(=O)c(-c2ccn[nH]2)cc2c(C)nc(N)nc21` the Z-AUC was -0.643 (inactive), the Z-AUC [1] was -0.106 and the Z-AUC (measured here: PEO4 Z-AUC) was -0.63.
For `Cc1ccc(S(=O)(=O)Cc2nc(-c3ccc(C(=O)NCc4cccnc4)cc3)oc2C)cc1`, the Z-AUC was -1.97 (inactive), the Z-AUC [1] was -3.12 and the Z-AUC (measured here: PEO4 Z-AUC) was -2.76.
For `CCN1CCN(Cc2ccc(Nc3ncc(F)c(-c4cc(F)c5nc(C)n(C(C)C)c5c4)n3)nc2)CC1`, the Z-AUC was 0.0865 (inactive), the Z-AUC [1] was 0.712 and the Z-AUC (measured here: PEO4 Z-AUC) was 0.621.
With `CS(=O)(=O)c1ccc(-c2nnc(/C=C/c3nnc(-c4ccc(C#N)cc4)o3)n2-c2ccccc2Cl)nc1` the Z-AUC was -0.316 (inactive), the Z-AUC [1] was 0.177 and the Z-AUC (measured here: PEO4 Z-AUC) was -0.0878.
In the case of `COc1cc2ncnc(Nc3cccc(Cl)c3F)c2cc1OC(=O)N1CCN(C)C[C@H]1C`, the Z-AUC is reported as -0.739 (inactive), the Z-AUC [1] is reported as -1.08 and the Z-AUC (measured here: PEO4 Z-AUC) is reported as -1.14.
With `C=C1C(=O)O[C@H]2[C@H]1CC/C(C)=C/CC[C@@]1(C)O[C@@H]21` the Z-AUC was 1.08 (inactive), the Z-AUC [1] was 0.881 and the Z-AUC (measured here: PEO4 Z-AUC) was 0.819.
In the case of `O=C(NCc1cccc(O)c1)Nc1nc(-c2ccncc2)cs1`, the Z-AUC is reported as -0.136 (inactive), the Z-AUC [1] is reported as 0.195 and the Z-AUC (measured here: PEO4 Z-AUC) is reported as -0.295.
